# Results reported in PubChem BioAssay (EPA / NIEHS).
# Records with an inconclusive call do not appear. Activity calls are given as the source filed them. Rule for the calls: active = hit-call score of the fitted dose curve at least 0.9, where 1 is the maximum; inconclusive = response in the unintended direction; inactive = score below 0.9.
# Columns and labels:
# [1] = molecular target: Adenosine receptor A1 (Bos taurus) (UniProt P28190); experiment: NVS_GPCR_bAdoR_NonSelective: NovaScreen (NVS) G Protein-Coupled Receptor Assay for bovine Adenosine Receptor (AdoR), Non-selective Binding (AID 2283244)
# Adenosine receptor A1 (Bos taurus), sequence (P28190 whole entry, looked up): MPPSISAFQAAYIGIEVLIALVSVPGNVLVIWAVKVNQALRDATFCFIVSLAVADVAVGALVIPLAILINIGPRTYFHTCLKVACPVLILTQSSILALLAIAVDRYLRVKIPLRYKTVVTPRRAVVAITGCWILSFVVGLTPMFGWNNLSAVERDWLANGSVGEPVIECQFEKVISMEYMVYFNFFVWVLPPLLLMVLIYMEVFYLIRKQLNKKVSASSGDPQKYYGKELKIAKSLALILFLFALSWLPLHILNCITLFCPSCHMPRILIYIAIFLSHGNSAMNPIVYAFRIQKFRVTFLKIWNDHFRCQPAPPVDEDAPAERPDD
# Method: NVS_GPCR_bAdoR_NonSelective is a biochemical, single-readout assay that uses extracted gene-proteins from Bovine striatal membranes in a tissue-based cell-free assay. Measurements were taken 1 hour after chemical dosing in a 96-well plate.NVS_GPCR_bAdoR_NonSelective is one of one assay component(s) measured or calculated from the NVS_GPCR_bAdoR_NonSelective assay. It is designed to make measurements of radioligand binding, a form of binding reporter, as detected with scintillation counting signals by Filter-based radiodetection technology.Data from the assay component NVS_GPCR_bAdoR_NonSelective was analyzed into 1 assay endpoint. This assay endpoint, NVS_GPCR_bAdoR_NonSelective, was analyzed in the positive analysis fitting direction relative to DMSO as the negative control and baseline of activity. Using a type of binding reporter, loss-of-signal activity can be used to understand changes in the binding as they relate to the gene ADORA1. Furthermore, this assay endpoint can be referred to as a primary readout, because the performed assay has only produced 1 assay endpoint. To generalize the intended target to other relatable targets, this assay endpoint is annotated to the gpcr intended target family, where the subfamily is rhodopsin-like receptor.
# Binding assays used specific radioligands (tritiated, iodinated) with non-radioactive competitive displacement ligands in agonist or antagonist protocols (as indicated) and various reference compounds and inhibitors to titrate specific binding to receptors and transporters. Most enzyme assays (CYPs, kinases, phosphatases, proteases, HDACs) used recombinant protein and specific substrates (fluorescence mostly, some colorimetric and radioactive) and inhibitors, followed by a biochemical separation of substrate and product. All assays for the biochemical HTS were initially run in duplicate at a single concentration (10 uM for CYP450 assays and 25 uM for all others). Assay-chemical combinations meeting a pre-defined threshold (e.g., 30% inhibition and other criteria defined below) were then run in singleton concentration-response format with maximum concentration of 20 uM for CYPs and 50 uM for all others. Each assay was run with positive and negative controls, and concurrent controls on every plate. The follow-up (secondary) screen tested active chemical-pairs in concentration series, as well as a few additional assays not tested in the primary screen, some selected negative inactives, and several cases re-run in the concentration series for confirmatory purposes.
# [2] = system: guinea pig Muscarinic, Peripheral (Mperiperal) Receptor, Non-selective Binding, gene 100379235; experiment: NVS_GPCR_gMPeripheral_NonSelective: NovaScreen (NVS) G Protein-Coupled Receptor Assay for guinea pig Muscarinic, Peripheral (Mperiperal) Receptor, Non-selective Binding (AID 2283250)
# In short: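 Guinea pig bladder membranes, radioligand binding read 1 h after dosing by filter scintillation counting; loss of signal vs DMSO. Primary duplicate screen at 25 uM, then concentration-response up to 50 uM.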
# [3] = system: guinea pig Leukotriene B4 Receptor (LTB4), gene 100379538; experiment: NVS_GPCR_gLTB4: NovaScreen (NVS) G Protein-Coupled Receptor Assay for guinea pig Leukotriene B4 Receptor (LTB4) (AID 2283247)
# In short: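 Radioligand displacement on guinea pig spleen membranes, filter-based scintillation counting 2 h after dosing. Primary duplicate single point at 25 uM; hits over threshold (e.g. 30% inhibition) run in concentration-response up to 50 uM, DMSO baseline.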
# [4] = molecular target: human Serotonin, 5-Hydroxytryptamine Receptor 5A (5HT5A), HTR5A (gene 3361) (UniProt P47898); experiment: NVS_GPCR_h5HT5A: NovaScreen (NVS) G Protein-Coupled Receptor Assay for human Serotonin, 5-Hydroxytryptamine Receptor 5A (5HT5A) (AID 2283251)
# human Serotonin, 5-Hydroxytryptamine Receptor 5A (5HT5A), HTR5A (gene 3361), sequence (P47898 whole entry, looked up): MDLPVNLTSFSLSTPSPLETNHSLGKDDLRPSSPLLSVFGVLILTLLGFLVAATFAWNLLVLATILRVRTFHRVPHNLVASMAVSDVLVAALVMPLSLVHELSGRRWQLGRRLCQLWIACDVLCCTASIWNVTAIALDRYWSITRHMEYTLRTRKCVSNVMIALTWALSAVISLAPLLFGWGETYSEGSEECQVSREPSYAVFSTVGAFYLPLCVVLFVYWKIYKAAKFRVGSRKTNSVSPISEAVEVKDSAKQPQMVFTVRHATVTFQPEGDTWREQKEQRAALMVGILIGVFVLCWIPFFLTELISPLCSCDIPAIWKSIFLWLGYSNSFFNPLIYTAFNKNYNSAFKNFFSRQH
# In short: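 Cell-free radioligand displacement binding on HEK293-derived membrane protein, 1 h incubation, filter-based scintillation counting. Primary screen in duplicate at 25 uM, actives followed in concentration series; loss of signal fitted versus DMSO.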
# [5] = molecular target: human Serotonin, 5-Hydroxytryptamine Receptor 2A (5HT2A), HTR2A (gene 3356) (UniProt P28223); experiment: NVS_GPCR_h5HT2A: NovaScreen (NVS) G Protein-Coupled Receptor Assay for human Serotonin, 5-Hydroxytryptamine Receptor 2A (5HT2A) (AID 2283249)
# human Serotonin, 5-Hydroxytryptamine Receptor 2A (5HT2A), HTR2A (gene 3356), sequence (P28223 whole entry, looked up): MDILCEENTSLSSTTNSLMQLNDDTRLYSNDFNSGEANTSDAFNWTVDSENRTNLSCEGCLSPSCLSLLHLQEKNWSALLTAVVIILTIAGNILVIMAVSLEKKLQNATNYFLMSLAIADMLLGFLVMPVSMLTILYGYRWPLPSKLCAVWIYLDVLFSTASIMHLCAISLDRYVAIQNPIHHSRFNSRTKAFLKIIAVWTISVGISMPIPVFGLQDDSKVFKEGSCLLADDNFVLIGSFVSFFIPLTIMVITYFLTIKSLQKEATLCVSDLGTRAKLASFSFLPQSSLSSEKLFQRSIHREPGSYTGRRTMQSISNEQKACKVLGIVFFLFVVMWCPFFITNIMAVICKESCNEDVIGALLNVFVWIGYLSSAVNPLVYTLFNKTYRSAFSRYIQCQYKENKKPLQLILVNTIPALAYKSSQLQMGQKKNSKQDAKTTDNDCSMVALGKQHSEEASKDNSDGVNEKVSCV
# In short: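 Human cortex membranes, cell-free radioligand binding; filter-based scintillation read 1.5 h after dosing. Duplicate screen at 25 uM first; displacement of specific binding (loss of signal) versus DMSO.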
# [6] = molecular target: rat Monoamine Oxidase, MAO-B, Peripheral (MAOBP), Maob (gene 25750) (UniProt P19643); experiment: NVS_ENZ_rMAOBP: NovaScreen (NVS) Enzymatic Assay for rat Monoamine Oxidase, MAO-B, Peripheral (MAOBP) (AID 2283242)
# rat Monoamine Oxidase, MAO-B, Peripheral (MAOBP), Maob (gene 25750), sequence (P19643 whole entry, looked up): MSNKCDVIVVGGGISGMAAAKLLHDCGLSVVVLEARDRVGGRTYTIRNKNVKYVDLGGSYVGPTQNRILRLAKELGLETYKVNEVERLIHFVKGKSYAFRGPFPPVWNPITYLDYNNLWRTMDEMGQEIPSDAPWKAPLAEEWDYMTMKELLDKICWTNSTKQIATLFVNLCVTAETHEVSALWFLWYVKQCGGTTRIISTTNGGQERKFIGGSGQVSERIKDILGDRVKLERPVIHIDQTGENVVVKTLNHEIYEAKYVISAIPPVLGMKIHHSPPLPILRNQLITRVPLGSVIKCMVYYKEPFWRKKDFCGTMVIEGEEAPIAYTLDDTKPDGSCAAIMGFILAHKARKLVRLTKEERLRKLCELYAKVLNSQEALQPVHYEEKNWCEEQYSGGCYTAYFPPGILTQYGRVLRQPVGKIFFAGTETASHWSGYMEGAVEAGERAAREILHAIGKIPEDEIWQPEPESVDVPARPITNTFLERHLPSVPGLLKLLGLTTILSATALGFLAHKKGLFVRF
# [7] = molecular target: guinea pig Leukotriene D4 Receptor (LTD4), CYSLTR1 (gene 100135514) (UniProt Q2NNR5); experiment: NVS_GPCR_gLTD4: NovaScreen (NVS) G Protein-Coupled Receptor Assay for guinea pig Leukotriene D4 Receptor (LTD4) (AID 2283248)
# guinea pig Leukotriene D4 Receptor (LTD4), CYSLTR1 (gene 100135514), sequence (Q2NNR5 whole entry, looked up): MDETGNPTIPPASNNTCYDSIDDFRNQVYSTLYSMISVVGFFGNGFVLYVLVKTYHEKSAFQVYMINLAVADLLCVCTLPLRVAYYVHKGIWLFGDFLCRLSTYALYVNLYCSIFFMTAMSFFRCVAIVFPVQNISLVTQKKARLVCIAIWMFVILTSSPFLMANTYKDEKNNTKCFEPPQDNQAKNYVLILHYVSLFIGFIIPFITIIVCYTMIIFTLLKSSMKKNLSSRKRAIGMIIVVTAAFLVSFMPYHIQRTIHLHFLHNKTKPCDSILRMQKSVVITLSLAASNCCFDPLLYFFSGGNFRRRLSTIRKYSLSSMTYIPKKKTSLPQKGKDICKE
# In short: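 Radioligand displacement on guinea pig lung membranes, 1 h incubation, filtration and scintillation counting; DMSO as negative control. Duplicate 25 uM primary screen, then singleton concentration-response up to 50 uM.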
# [8] = system: bovine Angiotensin II Receptor Type 2 (AT2), gene 407157; experiment: NVS_GPCR_bAT2: NovaScreen (NVS) G Protein-Coupled Receptor Assay for bovine Angiotensin II Receptor Type 2 (AT2) (AID 2283240)
# In short: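 Radioligand displacement on bovine cerebellar membranes, 1 hour incubation, filter-based scintillation counting; loss of signal vs DMSO. Duplicate single-point screen at 25 uM, then concentration-response to 50 uM maximum.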
# [9] = system: rat Monoamine Oxidase, MAO-A, Central (MAOAC), gene 29253; experiment: NVS_ENZ_rMAOAC: NovaScreen (NVS) Enzymatic Assay for rat Monoamine Oxidase, MAO-A, Central (MAOAC) (AID 2283243);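 note: potency refers to inhibition seen as signal drop below DMSO baseline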
# In short: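 Rat brain tissue extract served as the cell-free enzyme source; activity was measured by radiometric scintillation counting 1.5 hours after compound addition. Loss of signal relative to DMSO baseline indicated inhibition; primary screen at 25 uM in duplicate.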
# [10] = NVS_GPCR_bNPY_NonSelective: NovaScreen (NVS) G Protein-Coupled Receptor Assay for bovine Neuropeptide Y (NPY) Receptor, Non-selective Binding (AID 2283245)
# In short: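 Bovine hippocampal membranes incubated 1 hour with radioligand and test chemical. Bound ligand measured by filter-based scintillation counting. Single-concentration screen at 25 uM in duplicate, then concentration-response up to 50 uM.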
compound,measurement,setting,value
Cc1ccccc1O,outcome,[1],inactive
O=C(N[C@H]1CN2CCC1CC2)c1cc2ccoc2cn1,outcome,[2],inactive
CCC(C)(c1ccc(O)cc1)c1ccc(O)cc1,AC50,[3],6.38 µM (active)
same,AC50,[4],13.4 µM (active)
Oc1ccc(C(c2ccc(O)cc2)(C(F)(F)F)C(F)(F)F)cc1,AC50,[3],0.436 µM (active)
same,AC50,[5],10.4 µM (active)
same,AC50,[2],13.6 µM (active)
same,AC50,[4],8.39 µM (active)
CC(C)(c1ccccc1)c1ccc(O)cc1,outcome,[6],inactive
same,AC50,[3],7.09 µM (active)
same,AC50,[4],25 µM (active)
Clc1ccc(Cl)cc1,outcome,[1],inactive
O=C(O)C(F)(F)C(F)(F)C(F)(F)C(F)(F)C(F)(F)C(F)(F)C(F)(F)C(F)(F)F,AC50,[3],25 µM (active)
same,outcome,[7],inactive
same,AC50,[4],17.7 µM (active)
CC(C)(O)C(=O)Nc1ccc([N+](=O)[O-])c(C(F)(F)F)c1,outcome,[6],inactive
CCNc1nc(NC(C)C)nc(SC)n1,outcome,[8],inactive
same,AC50,[1],13.4 µM (active)
O=S(=O)(O)C(F)(F)C(F)(F)C(F)(F)C(F)(F)C(F)(F)C(F)(F)F,AC50,[3],10.8 µM (active)
CCCCCCCCCC[N+](C)(C)CCCCCCCCCC,AC50,[9],34 µM (active)
same,AC50,[10],22.5 µM (active)
same,AC50,[5],5 µM (active)
same,AC50,[2],25 µM (active)
same,AC50,[4],9.63 µM (active)
Cc1cccc(C)c1N,outcome,[5],inactive
Oc1c(Cl)c(Cl)c(Cl)c(Cl)c1Cl,AC50,[9],15.5 µM (active)
same,outcome,[1],inactive
same,outcome,[7],inactive
NS(=O)(=O)C(F)(F)C(F)(F)C(F)(F)C(F)(F)C(F)(F)C(F)(F)C(F)(F)C(F)(F)F,AC50,[1],13.1 µM (active)
CC1=C2C[C@H]3[C@@H](CC=C4C[C@@H](O)CC[C@@]43C)[C@@H]2CC[C@]12O[C@@H]1C[C@H](C)CN[C@H]1[C@H]2C,outcome,[6],inactive
Cc1cc(O)ccc1Cl,AC50,[6],25 µM (active)
same,AC50,[9],18.5 µM (active)
CO/C=C(/C(=O)OC)c1ccccc1COc1cccc(C(F)(F)F)n1,outcome,[10],inactive
CCSC(=O)N(CC)C1CCCCC1,AC50,[6],32.8 µM (active)
CCC(C)c1cc([N+](=O)[O-])cc([N+](=O)[O-])c1O (stereo not drawn),outcome,[3],inactive
Nc1ccc(-c2ccc(N)cc2)cc1,AC50,[9],16.6 µM (active)
COc1ccc(O)c(C(C)(C)C)c1,outcome,[4],inactive
O=C(O)C(F)(F)C(F)(F)C(F)(F)C(F)(F)C(F)(F)C(F)(F)C(F)(F)C(F)(F)C(F)(F)F,outcome,[1],inactive
same,AC50,[3],11.6 µM (active)
same,outcome,[7],inactive
same,AC50,[4],20.7 µM (active)
O=S(=O)(O)C(F)(F)C(F)(F)C(F)(F)C(F)(F)F,AC50,[3],12.2 µM (active)
Oc1ccc(Cl)cc1Cl,outcome,[9],inactive
